Compound activity: PubChem, National Center for Advancing Translational Sciences (NCATS)
Sampled rows, rich in hits. Any-hit rate of the full collection: about 2.8%.
GLP1R cytotox: cytotoxicity counter-screen for GLP-1 receptor inverse agonists; HEK293 cAMP-luciferase reporter cells, luminescence, 24 h; Potency, µM (highest dose often 38.3 µM), most hits filed as inhibitors; hit rate 0.13% among 410,000;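 further: loss of luciferase light is scored as toxicity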
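Cells in DMEM/10% Nu serum/1% pen-strep, 1536-well format. Pre-incubated 12 h, dosed with 23 nL compound, incubated a further 24 h. Luciferase detection, 12 min at room temp, luminescence.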
Mito fusion yeast: blocks mitochondrial division or promotes mitochondrial fusion. S. cerevisiae fusion-defective mutant growth rescue, CellTiterGlo 48 h. Potency, µM (highest dose often 46.1 µM), usual class: activators. hit rate 0.23% among 320,000; further: nearly all actives have a fitted effect of over 45% in size
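Yeast fusion mutant, YPEG (non-fermentable carbon), compound, 48 h at 37C non-permissive; CellTiterGlo added, 10 min RT, luminescence read. Rescued growth = division inhibition.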
BRCA1 expr up: BRCA1 expression activation; MCF7-BRCA1-FFLuc reporter, luminescence, 48 h; response scale: scaled: vehicle 0%, 10 µM genistein 100%; Potency, µM (highest dose often 46.1 µM), most hits filed as activators; hit rate 1.1% among 380,000; AID 624202; further: nearly all actives have a fitted effect of over 80% in size
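48 h compound treatment of MCF7-BRCA1-FFLuc cells (phenol-red free MEM, 37 °C), then 15 min with luciferase substrate and luminescence imaging.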
GLP-1R inv ag: GLP-1 receptor (human) inverse agonism. P43220. HEK293 GLP-1R CRE-luciferase, luminescence, 24 h; GLP-1R form is constitutively active. Potency, µM (titrated, usually from 38.3 µM), most hits filed as inhibitors. hit rate 1.6% among 410,000; further: nearly all actives have a fitted effect of over 55% in size
Target sequence (P43220 whole entry, looked up): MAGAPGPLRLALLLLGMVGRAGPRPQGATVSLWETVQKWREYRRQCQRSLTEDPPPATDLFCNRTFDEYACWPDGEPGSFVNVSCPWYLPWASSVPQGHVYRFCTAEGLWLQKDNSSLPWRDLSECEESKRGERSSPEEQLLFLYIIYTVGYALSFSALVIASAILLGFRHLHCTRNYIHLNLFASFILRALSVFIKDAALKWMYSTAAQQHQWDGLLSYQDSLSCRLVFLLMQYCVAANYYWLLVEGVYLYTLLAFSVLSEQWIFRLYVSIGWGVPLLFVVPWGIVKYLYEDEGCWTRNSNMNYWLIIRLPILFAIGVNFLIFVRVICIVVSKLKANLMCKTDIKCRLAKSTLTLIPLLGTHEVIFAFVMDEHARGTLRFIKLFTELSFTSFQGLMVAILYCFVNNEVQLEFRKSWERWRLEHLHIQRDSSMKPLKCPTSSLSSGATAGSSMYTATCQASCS
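Seeding at 200 cells/uL, 12 h culture, 24 hr compound treatment, then luciferase reagent and a luminescence read; cells are HEK293 stably expressing a constitutively active GLP-1R plus cAMP-responsive luciferase.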
GLP1R ag: activates the human GLP-1 receptor | HEK293 GLP-1R CRE-luciferase, luminescence, 4-6 h; cells express a hypersensitive GLP-1R form | Potency, µM (highest dose often 45.6 µM), hits mostly activators | hit rate 0.007% among 380,000 | AID 624172
Of the large screens only hits and unclear results are named; the others gave an inactive call; ! = not confirmed by another sample. The call rests on the fitted dose curve; in most records, active means well fitted curve in the direction sought with a large enough effect; inconclusive means small, poorly fitted or top-dose-only effect, or another doubt; inactive means no such curve, though single readings can be large; an effect the other way counts as inactive or inconclusive.

O=c1c2ccccc2nc2ccc(NCc3cccs3)nn12	BRCA1 expr up 11µM
O=[N+]([O-])c1nn(-c2ccc3c(c2)OCCO3)n(O)c1=NCc1ccccc1Cl	BRCA1 expr up inconclusive
CCOC(=O)Cn1c(-c2ccccc2)cc(SC)c(C#N)c1=O	GLP-1R inv ag 10µM
Cc1nc(SCC(=O)Nc2ccc3c(c2)OCO3)c(C#N)c2c1CCCC2	BRCA1 expr up 7.1µM
COc1ccc(CNC(=O)[C@]2(C)CCC[C@@]3(C)C4CC[C@@]5(C)C[C@]4(CCC32)CC5=O)cc1 (some centres not stated)	GLP-1R inv ag 10µM
CN(Cc1ccc(Cl)cc1)C(=O)CNC(=O)C12CC3CC(CC(C3)C1)C2	GLP-1R inv ag 8.9µM
Cc1cc(C)c(OCCN(C)C)c(Cl)c1	none
CCN(CC)C(=O)C1=C(C)N(Cc2ccc(C(C)(C)C)cc2)C(=O)C(CC(=O)NC(c2ccccc2)c2ccccc2)C1 (configuration not stated)	GLP-1R inv ag 7.9µM (no result: Mito fusion yeast)
Cc1ccccc1N(CC(=O)NCCc1ccccc1)C(=O)c1csnn1	none
COc1cc(OC)cc(C(=O)Nc2nc(CC(=O)NCc3ccccc3OC)cs2)c1	GLP1R cytotox inconclusive, GLP-1R inv ag 10µM
Cc1nn(Cc2ccc(Cl)cc2)c(C)c1NC(=O)c1c(-c2ccccc2)noc1C	GLP-1R inv ag inconclusive
CC1CCN(S(=O)(=O)c2cccc(C(=O)NCc3cccs3)c2)CC1	none
COc1cccc(CN2CCC(Oc3ccc(C(=O)NCc4ccccn4)cc3)CC2)c1O	none
COc1cc2c(cc1OC)/C(=C/c1ccc(Br)cc1)C(=O)OC2	Mito fusion yeast 16µM, GLP-1R inv ag 11µM
O=C(COC(=O)c1ccc(S(=O)(=O)N2CCCC2)cc1)NCc1ccc(Cl)cc1	none
COc1ccccc1-c1nn2c(=O)cc(C)nc2s1	BRCA1 expr up 10µM
O=C1CC(SC(=Nc2ccccc2)Nc2ccccc2)C(=O)N1c1ccc(Cl)cc1 (configuration not stated)	none
COc1ccc(C2c3ccc4ccccc4c3Oc3ncn(CCN(C)C)c(=N)c32)cc1 (configuration not stated)	GLP1R cytotox inconclusive, GLP-1R inv ag 4µM
Cc1ccc(Sc2ncccc2COC(=O)Nc2ccccc2)cc1	GLP-1R inv ag 7.9µM
CCOC(=O)C1(Cc2cccc(OC)c2)CCN(Cc2ccc(OC)c(OC)c2)CC1	GLP-1R inv ag inconclusive
CCC(C)c1ccc(NC(=O)C2CC3CCC2C3)cc1 (configuration not stated)	BRCA1 expr up 7.08µM, GLP-1R inv ag inconclusive (no result: Mito fusion yeast)
Cc1ccc(C23CC4CC(CC(CC(=O)NC(C)(C)CO)(C4)C2)C3)cc1	Mito fusion yeast 18µM, GLP-1R inv ag inconclusive
Cc1cc(Nc2ccccc2O)c2ccccc2n1	none
COc1ccc(-n2c(=O)c3c4c(sc3n(Cc3ccc(C(C)(C)C)cc3)c2=O)CCC4)c(OC)c1	GLP-1R inv ag 6.3µM (no result: Mito fusion yeast, BRCA1 expr up, GLP1R ag)
O=C(N/N=C/c1cccs1)c1n[nH]c2c1CCCC2	GLP-1R inv ag 3.2µM
CN(Cc1ccccc1)C(=O)c1cccc(NC(=O)C2CCCN(C(=O)OC(C)(C)C)C2)c1 (configuration not stated)	GLP-1R inv ag inconclusive (no result: Mito fusion yeast)
Cc1cccc(C)c1NC(=O)C(=O)NCCCN1CCOCC1	none
CCc1ccc(N(C(=O)c2ccco2)C(C(=O)NC2CCCC2)c2ccco2)cc1 (configuration not stated)	GLP-1R inv ag 10µM (no result: Mito fusion yeast)
CCCCCCCCN1C(=O)[C@H](CC(=O)NCCc2ccccc2OC)C[C@@]2(C(=O)OCC)CCC=C12	GLP-1R inv ag 12.6µM (no result: Mito fusion yeast, BRCA1 expr up, GLP1R ag)
Cc1cc(C(=O)NNC(=O)CCCOc2ccccc2)c(C)o1	none
Nc1nc(CSC(=S)N2CCOCC2)nc(Nc2ccccc2)n1	BRCA1 expr up inconclusive
Clc1ccc(/C=N/N2CCCCC2)cc1	none
O=C(NCCN1CCOCC1)c1cc(-c2cccc(O)c2)on1	none
Cc1cccc(/C=c2\s/c(=C\C(=O)C(C)(C)C)[nH]c2=O)c1	GLP1R cytotox inconclusive, GLP-1R inv ag 8.91µM
O=C(CN1C(=O)COc2ccc(S(=O)(=O)N3CCCCC3)cc21)NCc1ccc(Cl)cc1	GLP-1R inv ag 10µM
COCCN1CCCC(CNCc2cn(C)nc2-c2ccc(Oc3ccccc3)cc2)C1 (configuration not stated)	GLP1R cytotox inconclusive, GLP-1R inv ag inconclusive
CN1CCN(C(=O)c2ccccc2[N+](=O)[O-])CC1	none
O=C(/C=C/c1ccccc1)NCC(=O)N/N=C\c1cccnc1	none
O=C(NCC(=O)N1CCN(C(c2ccccc2)c2ccccc2)CC1)c1ccccc1F	GLP-1R inv ag 8.9µM
Cc1ccc(SCC(=O)c2ccc[nH]2)cc1	BRCA1 expr up 3.2µM
COc1cccc(NC(=O)Nc2ccc3c(c2)nnn3C)c1	BRCA1 expr up 7.94µM
CC(C)(C)c1ccc(C(=O)NC(=S)N2CCCCCC2)cc1	GLP1R cytotox inconclusive, GLP-1R inv ag 7.1µM
Oc1ccccc1C1SC(c2ccccc2O)SC(c2ccccc2O)S1 (configuration not stated)	GLP1R cytotox inconclusive, GLP-1R inv ag 1.1µM (no result: Mito fusion yeast)
COc1cccc2c1C(=O)c1c(O)c3c(c(O)c1C2=O)C[C@@](O)(C(=O)CO)C[C@@H]3O[C@H]1C[C@H](N)[C@H](O)[C@H](C)O1	GLP1R cytotox inconclusive, GLP-1R inv ag inconclusive
CC1(C)Cc2nc3sc4c(=O)[nH]cnc4c3cc2CS1	BRCA1 expr up inconclusive
COc1ccc(-c2nc(CN3CCC(C(=O)NCCCN4CCN(c5ccccc5F)CC4)CC3)c(C)o2)cc1OC	GLP1R cytotox 13µM, GLP-1R inv ag 10µM (no result: Mito fusion yeast, BRCA1 expr up, GLP1R ag)
CCOC(=O)c1ccc(NC(=O)Cn2nnc3ccccc32)cc1	BRCA1 expr up 4µM, GLP-1R inv ag inconclusive
Cc1cccc(N2CCN(C(=O)/C=C/c3cccs3)CC2)c1C	Mito fusion yeast inconclusive, GLP-1R inv ag inconclusive
Cc1cccc(N(CC(=O)Nc2ccccc2C(F)(F)F)S(=O)(=O)c2ccccc2)c1C	GLP-1R inv ag 11.2µM (no result: Mito fusion yeast)
O=C(CSc1cccc[n+]1[O-])Nc1ccccc1Oc1ccccc1	GLP1R cytotox 0.79µM, GLP-1R inv ag inconclusive
CC1=NNC(=O)/C1=C\c1cn(-c2ccccc2)nc1-c1ccc(F)cc1	GLP1R cytotox inconclusive, GLP-1R inv ag inconclusive
CC(C)c1ccc(NC(=O)COc2ccccn2)cc1	BRCA1 expr up 4µM
Cc1c(NC(=O)c2ccc(C(C)(C)C)cc2)cccc1[N+](=O)[O-]	BRCA1 expr up 7.9µM
Cc1ccc(NC(c2nnc(-c3ccccc3)o2)c2ccccc2F)c(Cl)c1 (configuration not stated)	none (no result: Mito fusion yeast, BRCA1 expr up, GLP1R ag)
CCc1nc2ccc(C(=O)NCCCn3ccnc3)cn2c1N(C)Cc1ccc(Cl)cc1	none (no result: Mito fusion yeast)
C(#Cc1ccc(C#CCN2CCCC2)cc1)CN1CCCC1	GLP1R cytotox inconclusive, GLP-1R inv ag 3.5µM
O=C(NCCc1ccccc1)c1ccc(Nc2nc3ccccc3n3nnnc23)cc1	none (no result: Mito fusion yeast, BRCA1 expr up, GLP1R ag)
C=CCn1c2ccccc2c(=O)c2cc(C#CC[C@@H](C)O)ccc21	BRCA1 expr up 3.5µM, GLP1R ag inconclusive
